According to PubChem BioAssay (NCI):
The panel holds about 79,000 compounds, 15% with a hit somewhere; the sample as a whole holds those more often. Active and inactive are the calls of the source. Rule as the data show it: active = growth inhibition above about 70%; inactive = the rest.

Assays:
[1] = NCI Yeast Anticancer Drug Screen. Data for the wt1 strain (AID 149);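 also: 0% = growth of vehicle-treated wt1 cultures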; conditions: S. cerevisiae wt1 strain (SPY 50644) growth inhibition, hits give high values
Procedure, shortened: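 The wt1 strain was treated with compounds, and growth was compared with vehicle-treated cultures to give inhibition.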

[2] = NCI Yeast Anticancer Drug Screen. Data for the rad50EPP+ strain (AID 151);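 also: 0% = growth of vehicle-treated control cultures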; conditions: S. cerevisiae rad50 mutant strain, hits give high values
Procedure, shortened: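 rad50EPP+ yeast treated with test compounds. Readout: growth vs vehicle control.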

[3] = NCI Yeast Anticancer Drug Screen. Data for the mgt1 strain (AID 153); conditions: S. cerevisiae mgt1 mutant growth inhibition, hits give high values
Procedure, shortened: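 Growth inhibition relative to vehicle controls was scored for the mgt1 yeast strain after compound exposure.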

[4] = NCI Yeast Anticancer Drug Screen. Data for the rad50 strain (AID 155);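 also: 0% = growth of vehicle-only cultures of the same strain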; conditions: S. cerevisiae rad50 strain growth inhibition, hits give high values
Procedure, shortened: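 Cells are treated with compound, grown, and their growth is then scored against vehicle-only cultures of the same repair-deficient yeast strain.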

[5] = NCI Yeast Anticancer Drug Screen. Data for the mec2-1 strain (AID 157); conditions: S. cerevisiae mec2-1 strain, hits give high values
Procedure, shortened: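 Growth inhibition is read against vehicle-treated controls after compound exposure of the mec2-1 yeast strain, which is defective in DNA damage repair or cell cycle control.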

[6] = NCI Yeast Anticancer Drug Screen. Data for the rad14 strain (AID 159);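 also: 0% = growth of vehicle-treated control cultures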; conditions: S. cerevisiae rad14 strain growth inhibition, hits give high values
Procedure, shortened: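 Readout: yeast growth inhibition, referenced to vehicle-only cultures. Strain bears a defined alteration in DNA damage repair.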

[7] = NCI Yeast Anticancer Drug Screen. Data for the sgs1 mgt1 strain (AID 161);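 also: 0% = growth of cultures given vehicle only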; conditions: S. cerevisiae sgs1 mgt1 strain, hits give high values
Procedure, shortened: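 Growth of a repair-deficient yeast mutant was monitored after compound treatment and expressed as inhibition relative to vehicle-treated cultures.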

[8] = NCI Yeast Anticancer Drug Screen. Data for the cln2 rad14 strain (AID 165);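 also: 0% = growth equal to vehicle treated cultures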; conditions: S. cerevisiae cln2 rad14 strain, hits give high values
Procedure, shortened: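 Growth inhibition, relative to vehicle-treated controls, is the read-out. The test organism is a yeast strain with defined genetic alterations, cln2 rad14.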

[9] = NCI Yeast Anticancer Drug Screen. Data for the bub3 strain (AID 167); conditions: S. cerevisiae bub3 mutant strain, hits give high values
Procedure, shortened: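 Part of a panel of yeast mutants defective in DNA damage repair or cell cycle regulation. Each strain is grown with compound, and inhibition is calculated relative to solvent-treated cultures.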

[10] = NCI Yeast Anticancer Drug Screen. Data for the wt2 strain (AID 169);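 also: 0% = growth of vehicle-treated yeast cultures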; conditions: S. cerevisiae wt2 strain growth inhibition, hits give high values
Procedure, shortened: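 Compound exposure of yeast; growth compared with vehicle controls; inhibition reported.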

[11] = NCI Yeast Anticancer Drug Screen. Data for the mlh1 strain (AID 171);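 also: 0% = growth of vehicle-treated control cultures of the same strain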; conditions: S. cerevisiae mlh1 strain growth inhibition, hits give high values
Procedure, shortened: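 Compounds are applied to a genetically altered yeast strain, and its growth is compared with that of vehicle-treated cultures to give percent inhibition.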

[12] = NCI Yeast Anticancer Drug Screen. Data for the sgs1 strain (AID 173);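 also: 0% = growth of vehicle-only control cultures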; conditions: S. cerevisiae sgs1 mutant, hits give high values
Procedure, shortened: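 Compounds applied to genetically altered yeast; growth compared with vehicle-treated cultures to give % inhibition.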

[13] = NCI Yeast Anticancer Drug Screen. Data for the mlh1 rad18 strain (AID 175); conditions: S. cerevisiae mlh1 rad18 strain growth inhibition, hits give high values
Procedure, shortened: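 Cells of a genetically altered yeast strain, deficient in DNA damage repair, were treated with compound. Their growth was then compared with that of vehicle-treated cultures to give inhibition.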

[14] = NCI Yeast Anticancer Drug Screen. Data for the rad18 strain (AID 177); conditions: S. cerevisiae rad18 mutant growth inhibition, hits give high values
Procedure, shortened: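 Compounds are applied to a repair-deficient yeast strain, and growth is compared with that of vehicle-treated cultures to give percent inhibition.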

[15] = at 5.0 µM (retest, dose inferred, filed as 0.5)
[16] = at 50.0 µM (retest, dose inferred, filed as 5.0)

Measured: growth inhibition

Cc1c2ccccc2cc2ccccc12
inactive: [1]; at 1.2 µM -2% | [1]; at 3.7 µM 1% | [1]; at 11.0 µM 24% | [2]; at 1.2 µM 52% | [3]; at 1.2 µM -2% | [3]; at 3.7 µM 19% | [4]; at 1.2 µM 4% | [4]; at 3.7 µM 36% | [4]; [15] 16% | [5]; at 1.2 µM -2% | [5]; at 3.7 µM 14% | [5]; [15] 35% | [5]; at 11.0 µM 61% | [6]; at 1.2 µM 5% | [6]; at 3.7 µM 21% | [6]; at 11.0 µM 55% | [7]; [15] 34% | [8]; [15] 51% | [9]; at 1.2 µM -3% | [9]; at 3.7 µM 7% | [9]; [15] 58% | [9]; at 11.0 µM 49% | [10]; at 1.2 µM -4% | [10]; at 3.7 µM -1% | [10]; at 11.0 µM 63% | [11]; at 1.2 µM 8% | [11]; at 3.7 µM 27% | [12]; at 1.2 µM -14% | [12]; at 3.7 µM 20% | [13]; [15] 65% | [14]; at 1.2 µM 5% | [14]; at 3.7 µM 25%
active: [1]; at 33.0 µM 93% | [1]; at 100.0 µM 98% | [2]; at 3.7 µM 84% | [2]; at 11.0 µM 96% | [2]; at 33.0 µM 98% | [2]; at 100.0 µM 98% | [3]; at 11.0 µM 73% | [3]; at 33.0 µM 99% | [3]; at 100.0 µM 99% | [4]; at 11.0 µM 83% | [4]; at 33.0 µM 98% | [4]; [16] 98% | [4]; at 50.0 µM 98.3% | [4]; at 100.0 µM 98% | [5]; at 33.0 µM 99% | [5]; [16] 99% | [5]; at 50.0 µM 98.6% | [5]; at 100.0 µM 99% | [6]; at 33.0 µM 99% | [6]; at 100.0 µM 99% | [7]; [16] 99% | [7]; at 50.0 µM 98.4% | [8]; [16] 99% | [8]; at 50.0 µM 98% | [9]; at 33.0 µM 95% | [9]; [16] 99% | [9]; at 50.0 µM 98.2% | [9]; at 100.0 µM 99% | [10]; at 33.0 µM 98% | [10]; at 100.0 µM 99% | [11]; at 11.0 µM 86% | [11]; at 33.0 µM 99% | [11]; at 100.0 µM 99% | [12]; at 11.0 µM 97% | [12]; at 33.0 µM 99% | [12]; at 100.0 µM 99% | [13]; [16] 99% | [13]; at 50.0 µM 97.8% | [14]; at 11.0 µM 76% | [14]; at 33.0 µM 98% | [14]; at 100.0 µM 98%
